{
  "source": "PubChem BioAssay AID488789",
  "about": "(Broad Institute, 2010)",
  "note": "Entries with a potency or affinity are not part of this list. Records with an inconclusive call do not appear. The source made the active and inactive calls.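 How the source made its calls: active means samples whose fitted half-maximal inhibition concentration is no more than ten times the top valid dose tested; inconclusive means flat response between -70 and -30, or invalid curve fit; inactive means flat within 30 of zero, potency above limit, or signal rising.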",
  "data": [
    {"target": "Trypsin (Sus scrofa) (UniProt P00761)", "sequence (P00761 whole entry, looked up)": "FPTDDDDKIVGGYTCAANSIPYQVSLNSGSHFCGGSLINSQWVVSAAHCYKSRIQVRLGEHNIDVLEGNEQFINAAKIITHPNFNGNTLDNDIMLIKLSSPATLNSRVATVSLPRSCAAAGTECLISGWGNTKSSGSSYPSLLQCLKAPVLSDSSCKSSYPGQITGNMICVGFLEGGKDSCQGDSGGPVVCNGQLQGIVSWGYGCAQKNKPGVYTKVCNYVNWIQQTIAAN", "assay": "porcine trypsin inhibitors, dose response, selectivity assay for Rce1 protease inhibitor project, biochemical, quenched peptide fluorescence, cherry-pick (AID 488789);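 further: more negative means stronger trypsin inhibition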", "conditions": "quenched peptide cleavage fluorescence; series mostly up to 10 µM", "values": [
      {"smiles": "CC(=O)OCC[N+](C)(C)C", "outcome": "inactive"},
      {"smiles": "Cc1ccnc(-n2c(-c3ccco3)nc3ccccc3c2=O)c1", "outcome": "inactive"},
      {"smiles": "O=[N+]([O-])c1ccc(C[n+]2c(-c3ccccc3)cc(-c3ccccc3)cc2-c2ccccc2)cc1", "outcome": "inactive"},
      {"smiles": "C=CCn1c(O)c(C(CC)=Nc2ccc(N(CC)CC)cc2)c(=O)[nH]c1=O", "outcome": "inactive"},
      {"smiles": "Clc1ccc(C[n+]2c(-c3ccccc3)cc(-c3ccccc3)cc2-c2ccccc2)cc1", "outcome": "inactive"},
      {"smiles": "Cc1nccc2c1[nH]c1ccccc12", "outcome": "inactive"},
      {"smiles": "Cc1ccc(-c2cc(-c3ccccc3)cc(-c3ccccc3)[n+]2-c2ccccc2)cc1", "outcome": "inactive"},
      {"smiles": "CN1CC(C(=O)c2ccc(Cl)cc2)C(c2ccc(Cl)cc2Cl)C1", "note": "(stereo not drawn)", "outcome": "inactive"},
      {"smiles": "C=CC[N+]1(C)CC[C@]23c4c5ccc(O)c4O[C@H]2C(=O)CC[C@@]3(O)[C@H]1C5", "note": "(stereo partly drawn)", "outcome": "inactive"},
      {"smiles": "CCOc1ccc(C2C(C#N)=C(N)Oc3c2c(=O)oc2ccccc32)cc1", "note": "(stereo not drawn)", "outcome": "inactive"},
      {"smiles": "CCOC(=O)[C@@H]1[C@H]2COc3ccc(Br)cc3[C@@H]2N2C(=O)N(c3cccc(C)c3)C(=O)[C@]12C", "outcome": "inactive"},
      {"smiles": "CN1CCN(c2ccc([N+](=O)[O-])c(Sc3nncn3C)c2)CC1", "outcome": "inactive"},
      {"smiles": "c1ccc(CCCN2CCN(CCOC(c3ccccc3)c3ccccc3)CC2)cc1", "outcome": "inactive"}
    ]}
  ]
}
